# Data as given in the supplement of paper PMC3545927.
# This is one part of the list. The hit rate among all sequences tested is not known here.
# Target: furin, P09958
# Assay: furin cleavage Z-score vs untreated control; higher = more cleavage, active = 3.5 or more, inactive = 1 or less, 8 variable residues between constant flanks
# Summary of the method: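 The cleavage Z-score is the log read count relative to furin-free reactions, lowess-adjusted and scaled by median absolute deviation. Counts came from sequencing DNA released from bead-bound 8-mer peptide–cDNA fusions after digestion with purified furin for 7.5, 15 or 30 min.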
# 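Further: purified furin at 1:10 enzyme:substrate in 50 mM HEPES pH 7.5.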
# Chain of furin, P09958 (P09958 whole entry): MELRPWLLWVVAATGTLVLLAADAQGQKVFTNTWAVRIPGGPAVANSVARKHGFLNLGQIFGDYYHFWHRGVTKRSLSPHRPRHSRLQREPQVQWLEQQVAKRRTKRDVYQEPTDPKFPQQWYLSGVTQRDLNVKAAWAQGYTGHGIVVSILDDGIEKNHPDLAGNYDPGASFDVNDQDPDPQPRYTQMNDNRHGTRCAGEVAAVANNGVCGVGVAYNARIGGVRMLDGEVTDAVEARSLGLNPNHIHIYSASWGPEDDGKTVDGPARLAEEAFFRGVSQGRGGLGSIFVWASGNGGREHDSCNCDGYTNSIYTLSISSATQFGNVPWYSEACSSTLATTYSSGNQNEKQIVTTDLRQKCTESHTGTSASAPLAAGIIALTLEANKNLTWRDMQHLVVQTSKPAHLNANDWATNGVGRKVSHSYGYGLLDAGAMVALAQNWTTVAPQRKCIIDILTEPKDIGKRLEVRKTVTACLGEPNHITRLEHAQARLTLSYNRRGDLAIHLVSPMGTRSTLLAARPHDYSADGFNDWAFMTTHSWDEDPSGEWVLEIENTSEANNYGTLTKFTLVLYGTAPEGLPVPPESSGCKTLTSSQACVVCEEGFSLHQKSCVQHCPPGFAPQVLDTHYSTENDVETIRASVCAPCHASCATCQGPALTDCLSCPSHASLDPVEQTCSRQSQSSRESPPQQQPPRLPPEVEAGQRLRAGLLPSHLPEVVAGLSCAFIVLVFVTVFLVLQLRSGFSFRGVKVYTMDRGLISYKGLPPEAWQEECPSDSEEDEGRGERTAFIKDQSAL
Sequence,furin cleavage Z-score (7.5 min),furin cleavage Z-score (15 min),furin cleavage Z-score (30 min)
CARLEREKRAAGNASASA [FS-859],7.92 (active),10 (active),6.63 (active)
CAKERRYARKAGNASASA [FS-257],4.36 (active),5.28 (active),4.54 (active)
CARLRDSGRAAGNASASA [FS-85],0.0348 (inactive),-1.47 (inactive),-0.955 (inactive)
CARLCRRSRAAGNASASA [FS-1561],6.16 (active),7.37 (active),6.05 (active)
CAKERREKRAAGNASASA [FS-601],5.22 (active),4.77 (active),4.29 (active)
CAQKRREKKAAGNASASA [FS-79],-0.611 (inactive),2.25,1.6
CAKLKLTPIAAGNASASA [HC1637],-0.816 (inactive),-1.09 (inactive),-2.93 (inactive)
CAKESRGARGAGNASASA [FS-447],-0.759 (inactive),-0.656 (inactive),-0.69 (inactive)
CARLCRSVSGAGNASASA [FS-1859],0.288 (inactive),0.971 (inactive),1.11
CAHAPTGSGKAGNASASA [HC775],0.395 (inactive),-1.05 (inactive),-0.0524 (inactive)
CAMEGCSQHLAGNASASA [HC1716],1.23,0.47 (inactive),0.552 (inactive)
CAAEMEECSQAGNASASA [HC1783],-0.835 (inactive),2.03,-0.939 (inactive)
CASTPCSSHLAGNASASA [HC2537],-0.548 (inactive),-0.18 (inactive),0.0993 (inactive)
CAEVVTSTFVAGNASASA [HC2227],0.885 (inactive),0.0423 (inactive),0.809 (inactive)
CASRPSWGPTAGNASASA [HC212],-1.22 (inactive),0.133 (inactive),-0.131 (inactive)
CAIPKARRPEAGNASASA [HC193],-0.401 (inactive),-0.306 (inactive),-0.34 (inactive)
CAPSPEFFTEAGNASASA [HC1219],-1.44 (inactive),-0.301 (inactive),-0.0659 (inactive)
CAPSRRRKREAGNASASA [FS-1385],13.2 (active),15 (active),9.92 (active)
CAPTRRRWREAGNASASA [FS-1386],5.77 (active),5.98 (active),7.12 (active)
CAYRTRRKREAGNASASA [FS-637],9.23 (active),8.28 (active),6.71 (active)
CAYRFVAPGEAGNASASA [HC910],-0.691 (inactive),-0.942 (inactive),-0.913 (inactive)
CAEVAERKREAGNASASA [FS-1195],-1.19 (inactive),1.03,0.657 (inactive)
